Reference: PubChem BioAssay AID652115 (Broad Institute, 2013)
Values joined by “and” are separate entries in the source; they are usually repeats but may differ in a detail not shown here. Identical values can stand only once. Out of some 330,000 compounds screened, about 3,800 (1.2%) were called active. This is one part of a sample in which actives are shown more often than they occur. No stated cut-off is given here; in the data, active means inhibition above about 15%; inconclusive means no clear call, values can overlap the other calls; inactive means below that. Some structures have more than one record in an assay (separate samples or runs), and their calls can disagree.

biological target: NAD-dependent protein deacylase sirtuin-5, mitochondrial (Homo sapiens) (UniProt Q9NXA8); assay: SIRT5 desuccinylase inhibitors, primary screen, biochemical, fluorescence imaging, single point, set 5 (AID 652115); conditions: Purified SirT5, succinyl-peptide AMC, trypsin-coupled fluorescence; at 15 µM; stronger effect = higher value
Sequence (Q9NXA8 whole entry, looked up): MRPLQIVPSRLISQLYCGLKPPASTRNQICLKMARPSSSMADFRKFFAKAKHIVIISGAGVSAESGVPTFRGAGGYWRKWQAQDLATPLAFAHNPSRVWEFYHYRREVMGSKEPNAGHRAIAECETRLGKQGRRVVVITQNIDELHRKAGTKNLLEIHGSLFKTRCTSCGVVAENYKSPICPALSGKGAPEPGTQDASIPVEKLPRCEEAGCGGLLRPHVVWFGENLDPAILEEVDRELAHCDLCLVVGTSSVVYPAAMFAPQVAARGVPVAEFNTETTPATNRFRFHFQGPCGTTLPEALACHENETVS

Row | Compound | inhibition
1 | CCCNC(=S)N1CCC(NC(=O)c2ccc(OC)cc2)CC1 | 2.19% (inactive)
2 | Clc1ncn(CCOc2ccccc2)c1Cl | -0.177% (inactive)
3 | COc1ccc(NC(=O)Nc2ccc3c(c2)C(=O)N([C@@H](C)CO)C[C@@H](C)[C@@H](CN(C)C(=O)CCCN(C)C)OCCCC[C@@H](C)O3)cc1 | -2.34% (inactive)
4 | Cc1cccc(-c2ccc([C@H]3[C@H](CO)N4CCCCN(S(=O)(=O)c5cn(C)cn5)C[C@@H]34)cc2)c1 | -2.31% (inactive)
5 | OC[C@@H]1[C@H](c2ccc(Br)cc2)[C@@H]2CN(Cc3ccccn3)CCCCN12 | 3.43% (inactive)
6 | C/C=C/c1ccc([C@H]2[C@@H](CO)N(C(=O)C3CC3)[C@@H]2CNC(=O)NC(C)C)cc1 | -3.13% (inactive)
7 | C[C@H]1CN([C@@H](C)CO)S(=O)(=O)c2ccc(C#Cc3ccccc3)cc2O[C@H]1CN(C)S(=O)(=O)c1cn(C)cn1 | 2.56% (inactive)
8 | CO[C@@H]1CN(C)C(=O)c2cc(NC(=O)C3CC3)ccc2OC[C@H](C)N(CC2CC2)C[C@H]1C | -3.23% (inactive)
9 | C[C@@H]1CN([C@H](C)CO)S(=O)(=O)c2ccc(C#CCN(C)C)cc2O[C@H]1CN(C)C(=O)CC1CC1 | 2.43% (inactive)
10 | N#Cc1c(C(F)(F)F)cc(-c2cccs2)nc1N1CCCCC1 | 5.73% (inactive)
11 | COCC#Cc1cnc2c(c1)C(=O)N([C@H](C)CO)C[C@H](C)[C@H](CN(C)C(=O)C1CCOCC1)O2 | 3.88% (inactive)
12 | Cc1cccc(C(=O)NCc2nnc(SC(C)C(=O)Nc3nnc(C)s3)n2C)c1 (configuration not stated) | 21.7% (active)
13 | Cc1ccc(SCCC(=O)Nc2cc(C)on2)cc1 | -2.48% (inactive)
14 | C[C@@H]1CN([C@@H](C)CO)C(=O)c2cc(NC(=O)C3CC3)ccc2O[C@H]1CN(C)C | 41.9% (active) and -3.15% (inactive)
15 | O=C(COC(=O)c1ccc([N+](=O)[O-])o1)NC12CC3CC(CC(C3)C1)C2 | -5.22% (inactive)
16 | O=S(=O)(c1ccccc1)N1C[C@@H]2[C@H](c3ccccc31)[C@H](CO)N2Cc1ccccn1 | 1.34% (inactive)
17 | Cc1ccc(Cn2cc(CN3CC(N4CCN(C)CC4)CS3(=O)=O)nn2)cc1 (configuration not stated) | 3.71% (inactive)
18 | CN(C(=O)CSc1nncc2ccccc12)C1CCCCC1 | 1.3% (inactive)
19 | CCNC(=O)c1cc2c(c(-c3cccc(C4=CCCC4)c3)n1)[C@H](CCO)N([S@@](=O)C(C)(C)C)C2 | 13.7% (inactive)
20 | CC1(C)N=C(N)NC(Nc2ccc(Cl)cc2)=N1 | 24.2% (active)
21 | CCCC#Cc1ccc([C@@H]2[C@@H](CO)N3C(=O)CN(C(=O)Nc4cccc(F)c4)C[C@H]23)cc1 | 6.12% (inactive)
22 | CCC(=O)N1CCCCN2[C@H](CO)[C@@H](c3ccc(-c4cccnc4)cc3)[C@H]2C1 | 0.057% (inactive)
23 | O=C(NCCCc1ccccc1)C1CCC(=O)N(CCc2ccc(Cl)cc2)C1 (configuration not stated) | -3.16% (inactive)
24 | CN1c2ccc(C3=CCCCC3)cc2[C@@H]2[C@@H](CCN2C(=O)Nc2cc(F)ccc2F)[C@@H]1CO | 1.41% (inactive)

Row | Compound | inhibition
25 | CO[C@H]1CN(C)C(=O)c2ccc(NC(=O)c3ccno3)cc2OC[C@@H](C)N(S(C)(=O)=O)C[C@H]1C | 17% (active)
26 | C[C@H](O)C#Cc1ccc2c(c1)O[C@H](CN(C)Cc1ccccn1)[C@@H](C)CN([C@@H](C)CO)S2(=O)=O | 2.94% (inactive)
27 | CO[C@@H]1CN(C)C(=O)c2ccc(NC(=O)c3cccc(Oc4ccccc4)c3)cc2OC[C@H](C)NC[C@@H]1C | 0.913% (inactive)
28 | CO[C@@H]1CN(C)C(=O)c2cc(NC(=O)c3ccno3)ccc2OC[C@@H](C)N(S(C)(=O)=O)C[C@@H]1C | 0.416% (inactive)
29 | O=C(C[C@H]1CC[C@H](NS(=O)(=O)c2ccccc2)[C@H](CO)O1)NCc1ccncn1 | 6.51% (inactive)
30 | COc1ccccc1CN1CCNC(=O)C1CC(=O)N(C)CC1CCOCC1 (configuration not stated) | -0.968% (inactive)
31 | Cc1ccc(SCCC(=O)NC(C(C)C)C(C)C)cc1 | 15.4% (active)
32 | O=S(=O)(Cc1ccccc1)c1nc2ccccc2n1Cc1ccccn1 | 21.7% (active)
33 | C[C@H](O)C#Cc1cnc2c(c1)C(=O)N([C@@H](C)CO)C[C@H](C)[C@@H](CN(C)C(=O)c1ccccc1)O2 | -1.59% (inactive)
34 | CN(Cc1cccc2ncccc12)C(=O)CC1C(=O)NCCN1Cc1ccc(F)cc1 (configuration not stated) | 7.41% (inactive)
35 | C[C@@H]1CN([C@H](C)CO)C(=O)c2cccc(NC(=O)c3cnccn3)c2O[C@@H]1CN(C)Cc1ccc(C(=O)Nc2ccccc2N)cc1 | 15.1% (active)
36 | COc1cccc(C#Cc2cnc3c(c2)C(=O)N([C@H](C)CO)C[C@@H](C)[C@@H](CN(C)C(=O)C2CCC2)O3)c1 | 0.234% (inactive)
37 | C[C@H](CO)N1C[C@H](C)[C@H](CN(C)Cc2ccc(C(=O)Nc3ccccc3N)cc2)Oc2c(NC(=O)Nc3ccccc3)cccc2C1=O | -0.83% (inactive)
38 | O=C(COC(=O)c1cccnc1Cl)NC12CC3CC(CC(C3)C1)C2 | 0.076% (inactive)
39 | COc1cccc(C(=O)Nc2ccc3c(c2)C(=O)N(C)[C@@H]2CC[C@H](CC(=O)NCCCN4CCOCC4)O[C@H]2CO3)c1 | 1.19% (inactive)
40 | CCOC(=O)Cc1ncccc1C(=O)Nc1ccc(OC)cc1 | 15.7% (active)
41 | CC(C)c1ccc(C=NNc2ccc([N+](=O)[O-])cn2)cc1 | 1.24% (inactive)
42 | C[C@H]1CN([C@@H](C)CO)C(=O)c2cc(-c3ccccc3F)cnc2O[C@@H]1CN(C)C | -1.72% (inactive)
43 | COc1ccc2c3c([nH]c2c1)[C@@H](CO)N(Cc1cccc(F)c1)CC31CN(CC2CC2)C1 | 3.68% (inactive)
44 | C[C@@H]1CN([C@@H](C)CO)C(=O)c2cc(NC(=O)Nc3cccc4ccccc34)ccc2O[C@@H](C)CCCCO[C@@H]1CN(C)S(=O)(=O)c1ccc(Cl)cc1 | 18.7% (active)
45 | CCC(=O)N[C@H]1CC[C@H](CCn2cc(-c3cccc(OC)c3)nn2)O[C@H]1CO | -2.52% (inactive)
46 | COc1ccc2c3c(n(C)c2c1)[C@H](CO)N(C)CC31CN(S(=O)(=O)c2cccc(C)c2)C1 | 4.2% (inactive)
47 | COCc1cc(N2CCN(C(=O)OC(C)(C)C)C[C@@H]2C)ccc1N1CCN(Cc2ccccc2)[C@H](C)C1 | -1.86% (inactive)
